A selection: hits, their analogues and other compounds. The true share with any hit is near 10%.
Six1-Eya2 blk = Six1/Eya2 interaction inhibition. Q15475+O00167. AlphaScreen GST-Six1/His-Eya2 binding, biochemical; stronger effect = lower value. AID 651725. activity change, % (test concentration not listed). 0.56% of 360,000 active; in the data active means activity change below about -65%; inconclusive means mostly about -30% to -63%; further: on the % scale 0 is the no-effect control and ±100 the full control effect
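AlphaScreen with GST-Six1 and His-Eya2 (5X mix: 250 nM and 500 nM), glutathione donor and nickel acceptor beads; buffer 50 mM Tris pH 8.0, 300 mM NaCl, 1 mM TCEP; 1 h at 37 C in the dark.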
CtBP-E1A inh = inhibitors of CtBP/E1A interaction; AlphaScreen GST-E1A/His-CtBP binding, 1536-well; stronger effect = lower value; activity change, % (test concentration not listed); 0.49% of 340,000 active; in the data active means activity change below about -65%; inconclusive means mostly about -30% to -63%; further: on the % scale 0 is the no-effect control and ±100 the full control effect
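Steps: dispense buffer (Tris pH 8.0, NaCl 300 mM, TCEP 1 mM, BSA, Tween 20); add 5X protein mix (GST-E1A, His-CtBP, 125 nM each); pin 23 nL compound; 2 h at 37 °C, dark; add 5X beads (50 ug/mL); 1 h; read.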
HP1b binding inh = blocks HP1-beta chromodomain binding to methylated histone tails; P83916; AlphaScreen HP1-beta / biotin-H3K9me3 peptide binding; Potency, µM (doses to about 114 µM), inactives show at the highest dose activity change, negative = inhibition, most hits filed as inhibitors; 0.56% of 390,000 active; AID 540317; further: potency means the concentration at half of the fitted maximal effect; nearly all actives have a fitted effect of over 70% in size
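HP1-beta protein (50 nM final) preincubated 30 min at room temperature with biotinylated H3(1-18)K9me3 peptide (50 nM) in PBS pH 7.4, 0.01% Tween-20, then compound added for 30 min. AlphaScreen streptavidin donor/nickel chelate acceptor beads (10 ug/mL final), 30 min dark, luminescence read.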
BAZ2B inh = BAZ2B (human) inhibition. 4.4% of 360,000 active. Potency, µM (series often up to 114 µM), for inactives: top-dose activity change, negative = inhibition, hits mostly inhibitors. Q9UIF8. AlphaScreen BAZ2B-H3K14Ac peptide displacement; further: potency means the concentration at half of the fitted maximal effect; on the % scale 0 is the no-effect control and ±100 the full control effect; nearly all actives have a fitted effect of over 60% in size
Target sequence (Q9UIF8 whole entry, looked up): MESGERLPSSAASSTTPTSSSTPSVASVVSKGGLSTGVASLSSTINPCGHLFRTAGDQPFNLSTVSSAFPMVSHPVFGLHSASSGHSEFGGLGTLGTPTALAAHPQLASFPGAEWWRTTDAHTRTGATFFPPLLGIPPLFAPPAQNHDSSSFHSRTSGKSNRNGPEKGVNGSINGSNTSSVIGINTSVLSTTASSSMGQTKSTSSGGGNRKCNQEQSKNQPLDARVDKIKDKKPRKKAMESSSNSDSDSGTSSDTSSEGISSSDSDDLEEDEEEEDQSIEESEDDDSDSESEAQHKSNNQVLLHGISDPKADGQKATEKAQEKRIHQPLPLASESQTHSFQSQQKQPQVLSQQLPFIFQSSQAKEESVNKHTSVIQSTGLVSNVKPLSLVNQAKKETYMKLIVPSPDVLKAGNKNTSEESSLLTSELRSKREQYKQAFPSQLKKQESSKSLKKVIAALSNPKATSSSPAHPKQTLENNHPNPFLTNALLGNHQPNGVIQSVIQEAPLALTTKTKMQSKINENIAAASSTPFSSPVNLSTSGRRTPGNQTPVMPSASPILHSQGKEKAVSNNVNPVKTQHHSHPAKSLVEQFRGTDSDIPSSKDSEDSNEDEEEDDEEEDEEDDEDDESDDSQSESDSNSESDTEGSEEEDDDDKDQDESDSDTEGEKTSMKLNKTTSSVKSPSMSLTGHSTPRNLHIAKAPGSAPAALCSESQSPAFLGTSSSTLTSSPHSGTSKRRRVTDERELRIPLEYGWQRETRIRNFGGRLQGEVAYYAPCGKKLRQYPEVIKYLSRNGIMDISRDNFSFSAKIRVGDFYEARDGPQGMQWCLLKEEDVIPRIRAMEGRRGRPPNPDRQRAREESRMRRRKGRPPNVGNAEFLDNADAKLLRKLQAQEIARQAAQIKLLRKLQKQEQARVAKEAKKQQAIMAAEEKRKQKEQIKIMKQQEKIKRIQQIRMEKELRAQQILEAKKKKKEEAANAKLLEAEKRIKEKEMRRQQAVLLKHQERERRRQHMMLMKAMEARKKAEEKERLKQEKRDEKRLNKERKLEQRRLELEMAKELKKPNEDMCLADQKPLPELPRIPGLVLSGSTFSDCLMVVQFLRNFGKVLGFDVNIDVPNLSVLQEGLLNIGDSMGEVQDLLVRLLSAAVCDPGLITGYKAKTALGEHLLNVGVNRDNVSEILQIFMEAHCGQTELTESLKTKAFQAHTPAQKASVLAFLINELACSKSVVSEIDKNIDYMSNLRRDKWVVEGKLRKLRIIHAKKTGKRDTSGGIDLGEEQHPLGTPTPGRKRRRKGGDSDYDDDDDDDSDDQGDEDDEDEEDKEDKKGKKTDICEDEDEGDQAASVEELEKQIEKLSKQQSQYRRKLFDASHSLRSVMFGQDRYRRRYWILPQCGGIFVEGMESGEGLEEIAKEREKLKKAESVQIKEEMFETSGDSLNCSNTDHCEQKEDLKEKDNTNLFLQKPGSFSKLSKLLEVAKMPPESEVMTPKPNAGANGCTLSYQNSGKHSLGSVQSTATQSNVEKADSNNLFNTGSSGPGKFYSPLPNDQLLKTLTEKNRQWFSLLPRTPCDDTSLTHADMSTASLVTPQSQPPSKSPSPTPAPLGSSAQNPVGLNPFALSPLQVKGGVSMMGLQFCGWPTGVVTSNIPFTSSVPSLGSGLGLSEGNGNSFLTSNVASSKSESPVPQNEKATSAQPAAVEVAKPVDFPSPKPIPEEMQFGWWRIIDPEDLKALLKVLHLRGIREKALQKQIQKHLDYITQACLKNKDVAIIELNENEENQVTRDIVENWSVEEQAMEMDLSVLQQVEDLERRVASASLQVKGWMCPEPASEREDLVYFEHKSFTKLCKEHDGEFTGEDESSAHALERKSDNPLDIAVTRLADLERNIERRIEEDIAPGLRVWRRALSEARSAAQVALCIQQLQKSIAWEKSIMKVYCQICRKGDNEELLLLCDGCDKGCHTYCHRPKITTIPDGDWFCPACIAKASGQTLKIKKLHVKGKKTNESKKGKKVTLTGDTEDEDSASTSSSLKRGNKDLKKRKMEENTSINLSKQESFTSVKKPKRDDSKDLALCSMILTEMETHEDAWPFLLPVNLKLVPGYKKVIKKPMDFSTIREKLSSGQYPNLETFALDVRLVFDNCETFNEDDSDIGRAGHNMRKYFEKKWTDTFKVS
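Protein-peptide AlphaScreen: BAZ2B 50 nM, b-H3K14Ac 50 nM, 1x PBS pH 7.4 + 0.01% Tween-20. Preincubation 30 min RT; cpd 30 min RT (top 110 uM); beads 20 min RT, light-protected.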
G9a block = inhibitors of human histone lysine methyltransferase G9a. G9a H3K9 monomethylation, AlphaScreen, 2 h. Potency, µM (doses to about 102 µM), for inactives: at the top dose activity, negative = inhibition, hits mostly inhibitors. 8.8% of 350,000 active; further: potency means the concentration at half of the fitted maximal effect; on the % scale 0 is the no-effect control and ±100 the full control effect; nearly all actives have a fitted effect of over 75% in size
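Signal arises when biotinylated H3K9 peptide, once monomethylated, bridges streptavidin donor and antibody-captured acceptor beads. Enzyme at 20 nM was preincubated 15 min with test compounds; peptide 500 nM and SAM 20 uM then reacted for 2 h.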
JMJD2A Tudor inh = JMJD2A Tudor domain (human) inhibition | Potency, µM (highest dose often 114 µM), without a hit: at the highest dose activity change, negative = inhibition, actives largely listed as inhibitors | 4.4% of 390,000 active | O75164 | AlphaScreen JMJD2A-Tudor / H3K4me3 peptide binding; further: potency means the concentration at half of the fitted maximal effect; on the % scale 0 is the no-effect control and ±100 the full control effect; nearly all actives have a fitted effect of over 50% in size
Starred values were filed as active, the others as inactive; ? = inconclusive; nt = not tested or not shown; [ ] = remark or other dose. Unless noted, the call rests on the fitted dose curve; in most records, active means well fitted inhibition curve with a large enough effect; inconclusive means small, poorly fitted or top-dose-only effect; inactive means no such curve, though single readings can be large or run the other way.

SMILES	Six1-Eya2 blk	CtBP-E1A inh	HP1b binding inh	BAZ2B inh	G9a block	JMJD2A Tudor inh
CC(=O)c1ccc(NC(=O)CC(c2cccs2)N2Cc3ccccc3C2=O)cc1 (stereo not given)	nt	nt	2%	-8%	-3%[59 µM]	-20%
CC(=O)c1c(O)c2cccc3c2n(c1=O)CCC3	-1	nt	56%	-4%	14%	-10%
NC(=O)C1CCN(C(=O)/C=C/c2ccco2)CC1	6	0	6%	8%	8.9µM*	-16%
O=C1NC[C@H](CCCCN2C[C@H](Cc3ccc(O)cc3)N(CC3CCCCC3)C(=O)C2=O)N(Cc2ccccc2)C1=O	5	3	nt	nt	nt	nt
O=C(CNc1ccccc1)NN=C1CCCC1	9	0	5%	-14%	7%	-15%
N#CC(C#N)=c1ccc2c(c1)NC1(CCCCC1)N=2	?	?	32µM*	13µM*	11µM*	22µM*
COc1ccc(CNCc2ccc(C(=O)O)s2)cc1	nt	nt	15%	4%	9%[59 µM]	-8%
COc1ccccc1NC(=O)c1sc2ncn(Cc3ccccc3Cl)c(=O)c2c1C	nt	nt	24%	8%	-4%[59 µM]	-20%
CCN(CC)c1ccc(NC(=O)C2=CC=CN3CCS(=O)(=O)N=C23)cc1	-22	nt	-23%	45µM*	?	?
O=C1CCc2cc(Cl)c(S(=O)(=O)Nc3ccc(Cl)c(Cl)c3)cc2N1	nt	nt	nt	nt	nt	-14%
CCOc1ccc(NCC2CCOC(C)(C)C2)cc1 (stereo not given)	-6	0	-6%	?	7.1µM*	-36%
COc1ccc(N2CCN(C3CCCN(Cc4ccc(F)cc4Cl)C3)CC2)cc1 (stereo not given)	-9	?	-30%	?	71µM*	?
c1ccc(Cc2nnc3sc(-c4ccccn4)nn23)cc1	-18	-26	-33%	5%	?	-15%
Cc1ccccc1OCCNc1cc(N2CCN(CCO)CC2)ccc1[N+](=O)[O-]	-25	-29	?	32µM*	?	?
CC(=O)N1CCC2(CCN(Cc3nccs3)CC2)CC1	nt	nt	nt	nt	-2%[12.7 µM]	nt
COCc1nnc(NS(=O)(=O)c2c(C)cc(C)cc2C)s1	11	9	34%	-4%	?	23%
CCCCC(=O)Oc1ccc2oc(-c3ccc(OC)cc3)cc(=O)c2c1	nt	nt	43%	-2%	8%[59 µM]	6%
COc1ccc(NC(=S)NCc2ccc(S(N)(=O)=O)cc2)c(OC)c1	3	-1	-11%	5%	7.1µM*	-4%
COc1cc(OC)c(NC(=O)CC(c2cccs2)N2Cc3ccccc3C2=O)cc1Cl (stereo not given)	nt	nt	12%	?	-41%[59 µM]	-27%
COc1cnc(-c2ccccn2)nc1Oc1ccccc1	?	-67*	45%	25µM*	-4%	89µM*
CCn1c(O)c(/C=N/N=C/c2ccc(OC)cc2)c2cc(C3=NNC(=O)CC3)ccc21	5	0	19%	-11%	nt	-7%
CCN(CCn1cccn1)Cc1c(C(=O)N2CCCCCCC2)nc2ccc(Cl)cn12	2	7	22%	-22%	79µM*	-11%
O=S(=O)(NN=C1CCCCC1)c1ccccc1	-2	4	43%	-35%	?	4%
COc1ccc(NC(=O)c2ccc(NC(=O)c3cccs3)cc2)cc1	19	-4	-4%	0%	nt	-9%
CCOc1ccccc1-n1ccnc(NCc2ccc(F)cc2)c1=O	nt	nt	-9%	-38%	-39%[59 µM]	-25%
SMILES	Six1-Eya2 blk	CtBP-E1A inh	HP1b binding inh	BAZ2B inh	G9a block	JMJD2A Tudor inh
CC(C)C[C@@H]1CN(CCCC[C@H]2CNC(=O)C(=O)N2CCC2CCCCC2)C(=O)C(=O)N1Cc1ccccc1	7	6	nt	nt	nt	nt
Cc1cccc(OCCn2c(CCNC(=O)C3CCCCC3)nc3ccccc32)c1	nt	nt	6%[57 µM]	nt	nt	7%[57.1 µM]
CC1(C)CC[C@]2(C(=O)O)[C@H](O)C[C@]3(C)C(=CCC4[C@@]5(C)C[C@H](O)[C@H](O)[C@@](C)(CO)C5CC[C@]43C)[C@@H]2C1 (stereo not given in full)	12	4	25%	7%	13%[12.7 µM]	-20%
CC(=O)Oc1ccc2nonc2c1OC(C)=O	nt	nt	20µM*	nt	nt	?
NS(=O)(=O)c1ccc(NN=C2CCN(Cc3ccccc3)CC2)c([N+](=O)[O-])c1	0	1	5%	8%	45µM*	-25%
COc1ccc(-c2[nH]c(-c3ccc(C(=O)O)cc3)nc2-c2ccccc2)cc1	-4	-8	19%	79µM*	79µM*	?
O=C(NNc1nc2cc3c(cc2s1)OCCO3)c1ccc(F)cc1	-2	2	23%	-9%	50µM*	-14%
CCOc1ccccc1NC(=O)CSc1nnc(CC)c(CC)n1	nt	nt	23%	7%	6%[59 µM]	2%
Cn1c(C(=O)N2CCN(Cc3ccccc3)CC2)cc2c(=O)n(C)c3ccccc3c21	-17	-20	37%	-3%	45µM*	?
CN(NC(=O)/C=C/C(=O)O)c1ncc(C(F)(F)F)cc1Cl	9	2	38%	?	6.3µM*	-16%
Cc1cccc(N2CCN(C(=O)COc3noc4nc(C)cc(C)c34)CC2C)c1 (stereo not given)	2	4	nt	nt	nt	nt
Cc1cc(C(=O)N2CCCC(Nc3ccc(C(C)C)cc3)C2)nn1C (stereo not given)	-15	-13	1%	-34%	?	-22%
CC1CCCC2(C1)NC(=S)c1c(sc3c1CCCC3)N2 (stereo not given)	-3	24	?	?	8.9µM*	79µM*
Cc1ccc(C(=O)NCCc2nnc3ccc(SCC(=O)Nc4nnc(C)s4)nn23)cc1	-1	1	nt	nt	nt	nt
O=c1[nH]c2ccc(Cl)cc2c(-c2ccccc2)c1N1CCN(c2ccccn2)CC1	-1	-6	5%	14%	9%	-23%
O=C(O)c1ccc2c3c(cccc13)C(=O)N(c1cccc3ccccc13)C2=O	-27	-5	18%	-2%	nt	-25%
CCCCCOC(=O)CSc1n[nH]c(=O)[nH]c1=O	10	8	16%	-9%	11%[12.7 µM]	13%
CCOC(=O)N1CCN(C(=O)CN(c2cccc(Cl)c2)S(=O)(=O)c2ccccc2)CC1	nt	nt	20%	-3%	-10%[59 µM]	-7%
COc1ccc(C(=O)C(/C=N/O)=N/Nc2ccc(F)cc2)cc1	-2	-4	20%	?	18µM*	-16%
CC(=O)N(c1ccc2oc(=O)sc2c1)S(=O)(=O)c1cccc2cccnc12	-24	-14	22%	-19%	22µM*	-12%

From PubChem
